Assay results as given in PMC11574364.

How the values were obtained:
Experiment in all cases: protein domain microarray probed with biotinylated miRNA; Domain array: 20 mM Tris-HCl pH 7.4, 200 mM KCl, 0.2 mM EDTA, 0.05% NP40, 2 ug/ul heparin, overnight 4 C. ORF array: PBS pH 7.0 with RNase inhibitor, 100 ng RNA; high values mean tight binding
Details in all cases: ssRNA
DAZL = target: T1, DAZL (Homo sapiens, UniProt Q92904)
T1 sequence: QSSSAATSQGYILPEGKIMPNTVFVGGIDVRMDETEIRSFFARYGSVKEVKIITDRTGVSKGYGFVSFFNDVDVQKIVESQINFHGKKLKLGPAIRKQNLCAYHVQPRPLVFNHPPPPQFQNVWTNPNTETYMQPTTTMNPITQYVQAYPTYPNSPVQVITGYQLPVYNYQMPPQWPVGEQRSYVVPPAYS

NOL8 = target: T2, NOL8 (Homo sapiens, UniProt Q76FK4)
T2 sequence: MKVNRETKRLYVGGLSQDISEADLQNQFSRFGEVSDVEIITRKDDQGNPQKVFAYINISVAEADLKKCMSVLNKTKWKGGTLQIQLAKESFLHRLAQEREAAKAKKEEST

hnRNP-A0 = target: T3, hnRNP-A0 (Homo sapiens, UniProt Q13151)
T3 sequence: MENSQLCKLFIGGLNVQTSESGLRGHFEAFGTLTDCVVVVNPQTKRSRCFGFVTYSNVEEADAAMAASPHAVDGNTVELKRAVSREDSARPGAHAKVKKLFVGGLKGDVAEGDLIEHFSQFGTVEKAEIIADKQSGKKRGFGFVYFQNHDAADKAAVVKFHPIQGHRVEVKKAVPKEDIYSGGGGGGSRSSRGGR

NeuN = target: T4, NeuN (Homo sapiens, UniProt A6NFN3)
T4 sequence: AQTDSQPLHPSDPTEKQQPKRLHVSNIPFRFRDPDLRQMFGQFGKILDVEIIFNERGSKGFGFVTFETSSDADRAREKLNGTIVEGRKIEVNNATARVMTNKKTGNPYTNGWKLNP

hnRNP-2H9 = target: T5, hnRNP-2H9 (Homo sapiens, UniProt P31942)
T5 sequence: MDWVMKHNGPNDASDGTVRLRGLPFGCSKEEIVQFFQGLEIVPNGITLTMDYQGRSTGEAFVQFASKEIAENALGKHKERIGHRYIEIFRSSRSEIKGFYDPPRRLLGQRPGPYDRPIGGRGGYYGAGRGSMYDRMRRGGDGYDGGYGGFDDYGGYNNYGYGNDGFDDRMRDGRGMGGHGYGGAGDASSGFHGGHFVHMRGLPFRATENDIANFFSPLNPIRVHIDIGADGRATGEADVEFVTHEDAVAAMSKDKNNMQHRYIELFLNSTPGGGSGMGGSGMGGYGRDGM

CPEB4 = target: T6, CPEB4 (Homo sapiens, UniProt Q17RY0)
T6 sequence: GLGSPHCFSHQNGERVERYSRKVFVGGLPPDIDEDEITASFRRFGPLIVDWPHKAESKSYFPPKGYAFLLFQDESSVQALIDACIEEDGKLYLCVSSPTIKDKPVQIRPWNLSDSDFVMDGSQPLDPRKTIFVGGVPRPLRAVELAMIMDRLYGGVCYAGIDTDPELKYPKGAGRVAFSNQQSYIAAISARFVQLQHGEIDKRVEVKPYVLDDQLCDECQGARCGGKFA

CELF5(3) = CELF5(3) (Homo sapiens, UniProt Q8N6W0)
CPEB1 = CPEB1 (Homo sapiens, UniProt Q9BZB8)
MYEF2(3) = target: T7, MYEF2(3) (Homo sapiens, UniProt Q9P2K5)
T7 sequence: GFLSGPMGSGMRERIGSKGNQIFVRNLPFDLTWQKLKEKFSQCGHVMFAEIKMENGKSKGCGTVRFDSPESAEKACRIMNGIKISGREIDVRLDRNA

CstF-64T = target: T8, CstF-64T (Homo sapiens, UniProt Q9H0L4)
T8 sequence: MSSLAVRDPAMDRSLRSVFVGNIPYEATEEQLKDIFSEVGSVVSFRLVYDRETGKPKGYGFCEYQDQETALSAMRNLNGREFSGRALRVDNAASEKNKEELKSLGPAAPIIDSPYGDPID

Musashi-1 = Musashi-1 (Homo sapiens, UniProt O43347)
FIR = FIR (Homo sapiens, UniProt Q9UHX1)
HNRNPCP5 = HNRNPCP5 (Homo sapiens, UniProt B2RXH8)
hnRNP-F = target: T9, hnRNP-F (Homo sapiens, UniProt P52597)
T9 sequence: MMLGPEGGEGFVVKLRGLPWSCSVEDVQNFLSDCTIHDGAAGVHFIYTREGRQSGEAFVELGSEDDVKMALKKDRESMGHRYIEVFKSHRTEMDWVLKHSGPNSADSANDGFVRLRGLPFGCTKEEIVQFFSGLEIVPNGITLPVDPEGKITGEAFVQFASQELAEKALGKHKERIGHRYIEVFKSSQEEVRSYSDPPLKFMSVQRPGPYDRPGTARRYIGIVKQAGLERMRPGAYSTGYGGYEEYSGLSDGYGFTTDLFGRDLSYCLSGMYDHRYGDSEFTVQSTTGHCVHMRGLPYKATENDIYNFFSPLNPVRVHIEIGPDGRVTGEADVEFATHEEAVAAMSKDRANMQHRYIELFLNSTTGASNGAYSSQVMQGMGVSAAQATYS

IGF2BP1 = IGF2BP1 (Homo sapiens, UniProt Q9NZI8)
GRSF1 = target: T10, GRSF1 (Homo sapiens, UniProt Q12849)
T10 sequence: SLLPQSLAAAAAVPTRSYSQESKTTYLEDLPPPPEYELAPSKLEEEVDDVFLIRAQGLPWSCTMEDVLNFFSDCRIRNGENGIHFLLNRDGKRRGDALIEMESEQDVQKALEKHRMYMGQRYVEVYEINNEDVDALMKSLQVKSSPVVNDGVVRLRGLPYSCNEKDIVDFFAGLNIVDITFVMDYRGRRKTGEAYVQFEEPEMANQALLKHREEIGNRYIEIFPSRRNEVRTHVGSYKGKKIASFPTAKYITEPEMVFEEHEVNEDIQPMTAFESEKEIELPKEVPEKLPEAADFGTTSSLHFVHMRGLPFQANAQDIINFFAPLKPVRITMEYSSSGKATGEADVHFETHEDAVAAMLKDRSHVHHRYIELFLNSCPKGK

hnRNP-I(3-4) = hnRNP-I(3-4) (Homo sapiens, UniProt P26599)
ENOX2 = target: T11, ENOX2 (Homo sapiens, UniProt Q16206)
T11 sequence: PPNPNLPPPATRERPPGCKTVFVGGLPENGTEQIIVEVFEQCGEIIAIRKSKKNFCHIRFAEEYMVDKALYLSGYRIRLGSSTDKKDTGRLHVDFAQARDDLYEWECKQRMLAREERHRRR

TAT-SF1 = target: T12, TAT-SF1 (Homo sapiens, UniProt O43719)
T12 sequence: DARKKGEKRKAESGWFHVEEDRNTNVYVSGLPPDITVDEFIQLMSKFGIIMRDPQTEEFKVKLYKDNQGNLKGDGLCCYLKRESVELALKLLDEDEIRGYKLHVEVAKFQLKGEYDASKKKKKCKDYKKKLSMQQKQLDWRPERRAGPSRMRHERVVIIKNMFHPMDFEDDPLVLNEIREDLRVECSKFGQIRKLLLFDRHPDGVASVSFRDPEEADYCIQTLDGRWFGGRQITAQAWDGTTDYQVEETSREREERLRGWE

AKAP1 = target: T13, AKAP1 (Homo sapiens, UniProt Q92667)
T13 sequence: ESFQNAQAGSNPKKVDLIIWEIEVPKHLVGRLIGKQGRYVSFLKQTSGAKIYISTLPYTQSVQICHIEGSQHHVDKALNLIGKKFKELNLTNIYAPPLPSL

Chain of CPEB1 (Q9BZB8 290-531): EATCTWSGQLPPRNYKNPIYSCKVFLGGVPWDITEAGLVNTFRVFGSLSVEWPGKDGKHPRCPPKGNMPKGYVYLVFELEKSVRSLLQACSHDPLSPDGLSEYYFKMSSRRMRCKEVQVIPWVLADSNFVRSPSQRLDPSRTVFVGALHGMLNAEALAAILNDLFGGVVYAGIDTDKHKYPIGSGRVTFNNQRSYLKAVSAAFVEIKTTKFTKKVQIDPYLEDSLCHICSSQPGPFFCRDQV
Chain of FIR (Q9UHX1 110-559): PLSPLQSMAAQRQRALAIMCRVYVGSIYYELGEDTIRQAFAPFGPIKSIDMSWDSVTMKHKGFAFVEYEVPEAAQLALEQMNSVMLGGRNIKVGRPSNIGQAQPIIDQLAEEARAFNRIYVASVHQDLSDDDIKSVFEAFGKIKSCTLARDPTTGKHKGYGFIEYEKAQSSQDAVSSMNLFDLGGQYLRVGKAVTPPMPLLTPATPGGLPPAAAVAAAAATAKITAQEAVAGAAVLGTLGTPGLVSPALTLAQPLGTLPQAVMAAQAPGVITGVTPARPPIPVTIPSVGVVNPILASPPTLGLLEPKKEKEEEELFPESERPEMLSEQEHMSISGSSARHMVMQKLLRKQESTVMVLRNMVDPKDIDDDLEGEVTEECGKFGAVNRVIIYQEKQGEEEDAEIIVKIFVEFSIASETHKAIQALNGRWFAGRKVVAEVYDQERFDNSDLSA
Chain of hnRNP-I(3-4) (P26599 346-557): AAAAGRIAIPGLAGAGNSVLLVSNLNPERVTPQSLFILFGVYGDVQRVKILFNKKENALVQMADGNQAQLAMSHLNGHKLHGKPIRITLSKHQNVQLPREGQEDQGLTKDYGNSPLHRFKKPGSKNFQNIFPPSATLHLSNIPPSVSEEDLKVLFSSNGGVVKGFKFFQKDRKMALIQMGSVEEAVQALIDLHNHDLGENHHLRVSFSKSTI
Chain of Musashi-1 (O43347 1-203): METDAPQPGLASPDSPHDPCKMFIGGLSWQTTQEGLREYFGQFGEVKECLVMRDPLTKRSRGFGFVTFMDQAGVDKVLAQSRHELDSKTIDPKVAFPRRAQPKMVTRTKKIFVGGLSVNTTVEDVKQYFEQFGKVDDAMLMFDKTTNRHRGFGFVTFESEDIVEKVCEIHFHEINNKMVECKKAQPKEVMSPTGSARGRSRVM
Chain of IGF2BP1 (Q9NZI8 1-176): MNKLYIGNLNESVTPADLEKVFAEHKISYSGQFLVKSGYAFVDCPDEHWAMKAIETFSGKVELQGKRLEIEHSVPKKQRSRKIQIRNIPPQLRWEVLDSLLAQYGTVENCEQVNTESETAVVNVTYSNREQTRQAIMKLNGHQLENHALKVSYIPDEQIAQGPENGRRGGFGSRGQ
Chain of CELF5(3) (Q8N6W0 376-485): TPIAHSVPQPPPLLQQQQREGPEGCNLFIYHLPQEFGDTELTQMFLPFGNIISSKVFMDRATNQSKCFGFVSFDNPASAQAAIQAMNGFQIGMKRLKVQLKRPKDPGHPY
Chain of HNRNPCP5 (B2RXH8 1-110): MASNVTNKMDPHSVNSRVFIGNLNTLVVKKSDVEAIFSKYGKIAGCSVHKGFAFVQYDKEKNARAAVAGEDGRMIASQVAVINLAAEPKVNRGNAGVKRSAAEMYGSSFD

| Sequence | binding signal (DAZL) | binding signal (NOL8) | binding signal (hnRNP-A0) | binding signal (NeuN) | binding signal (hnRNP-2H9) | binding signal (CPEB4) | binding signal (CELF5(3)) | binding signal (CPEB1) | binding signal (MYEF2(3)) | binding signal (CstF-64T) | binding signal (Musashi-1) | binding signal (FIR) | binding signal (HNRNPCP5) | binding signal (hnRNP-F) | binding signal (IGF2BP1) | binding signal (GRSF1) | binding signal (hnRNP-I(3-4)) | binding signal (ENOX2) | binding signal (TAT-SF1) | binding signal (AKAP1) |
| --- | --- | --- | --- | --- | --- | --- | --- | --- | --- | --- | --- | --- | --- | --- | --- | --- | --- | --- | --- | --- |
| CAGUGCAAUGAUGAAAGGGCAU | 42.2 ± 30.1 fluorescence intensity | 34.8 ± 9.25 fluorescence intensity | 990 ± 34.9 fluorescence intensity | 2230 ± 258 fluorescence intensity | 533 ± 18.5 fluorescence intensity | 55.3 ± 15.5 fluorescence intensity | 378 ± 41 fluorescence intensity | 186 ± 8.15 fluorescence intensity | 261.9 ± 2.02 fluorescence intensity | 418 ± 14.4 fluorescence intensity | 1460 ± 30.9 fluorescence intensity | 384 ± 26.4 fluorescence intensity | 42.4 ± 3.23 fluorescence intensity | 1670 ± 29.4 fluorescence intensity | 32.4 ± 2.43 fluorescence intensity | 2340 ± 154 fluorescence intensity | 401.7 ± 2.43 fluorescence intensity | 54.1 ± 16.7 fluorescence intensity | 90 ± 1.75 fluorescence intensity | 47.9 ± 2.28 fluorescence intensity |
| UAGCUUAUCAGACUGAUGUUGA | 238 ± 9.04 fluorescence intensity |  | 153 ± 38.7 fluorescence intensity | 1430 ± 113 fluorescence intensity |  | 52.4 ± 15.6 fluorescence intensity | 118 ± 40.8 fluorescence intensity | 37.9 ± 2.09 fluorescence intensity | 39.3 ± 2.37 fluorescence intensity | 109 ± 3.13 fluorescence intensity | 156 ± 11 fluorescence intensity | 1240 ± 132 fluorescence intensity | 23.4 ± 0.714 fluorescence intensity | 25.7 ± 1.8 fluorescence intensity | 23 ± 0.714 fluorescence intensity | 39.7 ± 8.15 fluorescence intensity | 230 ± 15.3 fluorescence intensity |  |  |  |
| UGAGGUAGUAGGUUGUAUGGUU | 303 ± 13.1 fluorescence intensity | 49 ± 3.09 fluorescence intensity | 2280 ± 31.4 fluorescence intensity | 2130 ± 66 fluorescence intensity | 368 ± 23.9 fluorescence intensity | 148 ± 21.1 fluorescence intensity | 1000 ± 43 fluorescence intensity | 312 ± 54.2 fluorescence intensity | 560 ± 17.7 fluorescence intensity | 853 ± 47 fluorescence intensity | 2400 ± 10.1 fluorescence intensity | 1510 ± 21.2 fluorescence intensity | 65.5 ± 1.7 fluorescence intensity | 953.1 ± 0.948 fluorescence intensity | 43 ± 9.13 fluorescence intensity | 2945 ± 11.9 fluorescence intensity | 934 ± 43.3 fluorescence intensity | 74.91 ± 0.417 fluorescence intensity | 116 ± 5.61 fluorescence intensity | 102 ± 9.24 fluorescence intensity |
| UGAGGUAGUAGGUUGUAUAGUU | 94.2 ± 11 fluorescence intensity | 20.3 ± 2.97 fluorescence intensity | 1310 ± 111 fluorescence intensity | 866 ± 44.2 fluorescence intensity | 151 ± 11.1 fluorescence intensity | 82.4 ± 7.2 fluorescence intensity | 450 ± 137 fluorescence intensity | 110 ± 9.17 fluorescence intensity | 190.1 ± 1.74 fluorescence intensity | 387 ± 8.85 fluorescence intensity | 1480 ± 17 fluorescence intensity | 717 ± 15 fluorescence intensity | 24.6 ± 1.06 fluorescence intensity | 624 ± 22.5 fluorescence intensity | 26.3 ± 0.771 fluorescence intensity | 1790 ± 23.3 fluorescence intensity | 323 ± 28.7 fluorescence intensity | 20.7 ± 2.55 fluorescence intensity | 33.2 ± 1.48 fluorescence intensity |  |
| UGAGGUAGUAGGUUGUGUGGUU | 433 ± 5.39 fluorescence intensity | 66.3 ± 9.47 fluorescence intensity | 2115 ± 15 fluorescence intensity | 1967 ± 2.72 fluorescence intensity | 443 ± 62 fluorescence intensity | 290 ± 49.8 fluorescence intensity | 1040 ± 35.6 fluorescence intensity | 462.1 ± 2.31 fluorescence intensity | 635 ± 16.7 fluorescence intensity | 1870 ± 24.6 fluorescence intensity | 1830 ± 23.3 fluorescence intensity | 1610 ± 121 fluorescence intensity | 93.8 ± 2.53 fluorescence intensity | 1210 ± 41.5 fluorescence intensity | 47.9 ± 7.33 fluorescence intensity | 2120 ± 63.5 fluorescence intensity | 945.75 ± 0.764 fluorescence intensity | 118 ± 1.51 fluorescence intensity | 184.1 ± 0.318 fluorescence intensity | 202 ± 12.1 fluorescence intensity |
| AGAGGUAGUAGGUUGCAUAGUU | 362 ± 63.4 fluorescence intensity | 33.7 ± 0.233 fluorescence intensity | 3219 ± 6.02 fluorescence intensity | 2786.2 ± 1.57 fluorescence intensity | 466 ± 9.64 fluorescence intensity | 130 ± 29.4 fluorescence intensity | 1050 ± 99.1 fluorescence intensity | 377 ± 32.4 fluorescence intensity | 578 ± 21.2 fluorescence intensity | 1930 ± 88 fluorescence intensity | 3624 ± 8.34 fluorescence intensity | 939 ± 116 fluorescence intensity | 48 ± 3.14 fluorescence intensity | 2388 ± 13.7 fluorescence intensity | 35.9 ± 7.28 fluorescence intensity | 4990 ± 87.4 fluorescence intensity | 786.56 ± 0.269 fluorescence intensity | 77.1 ± 15.4 fluorescence intensity | 125.2 ± 1.17 fluorescence intensity | 91.72 ± 0.827 fluorescence intensity |
